Results published in PubChem BioAssay.
The source made the active and inactive calls. Unless noted, the rule behind the calls is not given here.

Experiments:
[1] = compound effects on lung adenocarcinoma cell viability – A549, calcein-AM fluorescence, 48 h, basal, profiling panel (AID 1162); settings: higher = more signal; note: test concentration not given here
[2] = compound effects on differentiated 3T3-L1 adipocyte viability – cell-based, 3T3-L1 adipocytes, calcein-AM fluorescence, 48 h, basal, profiling panel (AID 1163); settings: 3T3-L1 adipocytes viability, higher = more signal; note: test concentration not given here
[3] = compound effects on hepatocellular carcinoma cell viability – HepG2, calcein-AM fluorescence, 48 h, basal, profiling panel (AID 1164); settings: higher = more signal; note: test concentration not given here
[4] = compound effects on multiple myeloma cell viability – MM1S, calcein-AM fluorescence, 48 h, basal, profiling panel (AID 1165); settings: higher = more signal;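 note: viability of MM1S multiple myeloma cells under basal unstimulated conditions; test concentration not given here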
[5] = calcein-AM signal in unstimulated myeloma cells – cell-based, calcein-AM fluorescence, 48 h, PK04 Diversity Set, profiling panel (AID 1166); settings: RPMI8226 myeloma viability, higher = more signal;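 note: cells grown under basal conditions without added stimulus; test concentration not given here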
[6] = JC-1 mitochondrial signal, unstimulated HepG2 cells – cell-based, JC-1 fluorescence, 24 h, 100 nL compound, profiling panel (AID 1167); settings: HepG2 mitochondrial potential, higher = more signal; note: test concentration not given here
[7] = JC-1 mitochondrial signal, unstimulated adipocytes – cell-based, JC-1 fluorescence, 3T3-L1 adipocytes, 24 h, 100 nL compound, profiling panel (AID 1168); settings: JC-1 mitochondrial fluorescence, higher = more signal, called active from +8 up or from −8 down; note: test concentration not given here
[8] = JC-1 mitochondrial signal, unstimulated myeloma cells – cell-based, JC-1 fluorescence, RPMI8226, 24 h, 100 nL compound, profiling panel (AID 1169); settings: JC-1 mitochondrial potential fluorescence, higher = more signal; note: test concentration not given here
[9] = JC-1 mitochondrial signal, unstimulated MM1S myeloma – cell-based, JC-1 fluorescence, 24 h, 100 nL compound, profiling panel (AID 1170); settings: MM1S mitochondrial potential, higher = more signal; note: test concentration not given here
[10] = resazurin metabolic signal in A549 cells – cell-based, resazurin fluorescence, 24 h, PK04 Diversity Set, profiling panel (AID 1171); settings: A549 viability, higher = more signal, called active from +8 up or from −8 down; note: test concentration not given here
[11] = resazurin metabolic signal in HepG2 cells – cell-based, resazurin fluorescence, 24 h, PK04 Diversity Set, profiling panel (AID 1172); settings: HepG2 viability, higher = more signal; note: test concentration not given here
[12] = budding yeast growth changes without added modifier – OD600, strain BY4716, 24 h, basal condition, primary screen (AID 1173); settings: S. cerevisiae BY4716 growth, OD600, 24 h; higher = more signal, called active from +8 up or from −8 down
[13] = viability profiling in MM1S myeloma cells – cell-based, resazurin fluorescence, basal, 24 h, PK04 Diversity Set, profiling panel (AID 1174); settings: higher = more signal, called active from +8 up or from −8 down; note: test concentration not given here
[14] = target: Dihydroorotate dehydrogenase (quinone), mitochondrial (Plasmodium falciparum (isolate 3D7)) (UniProt Q08210); assay: inhibition of P. falciparum DHODH – biochemical, C-terminal His tag, absorbance 600 nm, primary screen (AID 1175); settings: PfDHODH enzyme, DCIP absorbance 600 nm; higher = more signal, called active from +8 up or from −8 down;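 note: recombinant parasite enzyme with a five histidine tag at its C terminus; test concentration not given here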
[15] = inhibition of PAO1 biofilm formation – strain PAO1, LB-PBS medium, absorbance 600 nm, primary screen (AID 1176); note: test concentration not given here; settings: P. aeruginosa PAO1 growth/biofilm, A600, 12 h; higher = more signal
[16] = growth modulation of vineyard yeast isolate – strain RM11-1a, OD600, basal, 24 h, primary screen (AID 1177);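 note: cultures grown under basal conditions with no added stressor; test concentration not given here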; settings: S. cerevisiae RM11-1a growth, OD600, 24 h; higher = more signal, called active from +8 up or from −8 down
[17] = growth of efflux-deficient E. coli DRC39 – strain DRC39, OD650, 24 h, E. coli filamentation inducers, primary screen (AID 1178);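 note: growth measured as culture turbidity by optical density at 650 nm; test concentration not given here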; settings: E. coli DRC39 acrAB, higher = more signal, called active from +8 up or from −8 down
[18] = growth of efflux-deficient E. coli DRC39 – strain DRC39, OD650, 48 h, E. coli filamentation inducers, primary screen (AID 1179);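 note: screen aims at cell division blockers that make cells filament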; settings: E. coli DRC39 delta-acrAB growth, higher = more signal, called active from +8 up or from −8 down
[19] = viability profiling in RPMI8226 myeloma cells – cell-based, resazurin fluorescence, basal, 24 h, PK04 Diversity Set, profiling panel (AID 1180); settings: higher = more signal;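 note: RPMI8826 multiple myeloma cell line at 5000 cells per well; test concentration not given here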
[20] = target: E3 ubiquitin-protein ligase XIAP (Homo sapiens) (UniProt P98170); assay: small molecules binding XIAP protein – biophysical, small-molecule microarray, fluorescence 635 nm, primary screen (AID 1181); settings: higher = more signal;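 note: score merges 667 nm emission and signal to noise over triplicate slides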
E3 ubiquitin-protein ligase XIAP (Homo sapiens), sequence (P98170 whole entry, looked up): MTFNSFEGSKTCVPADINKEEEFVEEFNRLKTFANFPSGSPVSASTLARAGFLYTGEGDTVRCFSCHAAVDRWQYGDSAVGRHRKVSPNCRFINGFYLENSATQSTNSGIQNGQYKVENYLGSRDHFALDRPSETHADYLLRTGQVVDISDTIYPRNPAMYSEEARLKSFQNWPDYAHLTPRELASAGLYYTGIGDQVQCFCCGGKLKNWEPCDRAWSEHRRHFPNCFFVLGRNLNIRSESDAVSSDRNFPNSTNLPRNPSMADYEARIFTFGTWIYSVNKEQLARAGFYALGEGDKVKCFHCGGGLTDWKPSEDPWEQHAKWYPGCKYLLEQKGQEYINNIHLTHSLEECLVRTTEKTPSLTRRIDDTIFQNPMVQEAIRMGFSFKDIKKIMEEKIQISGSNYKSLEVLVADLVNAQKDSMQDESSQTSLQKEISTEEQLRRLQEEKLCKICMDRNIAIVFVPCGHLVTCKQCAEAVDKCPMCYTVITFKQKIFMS

Dihydroorotate dehydrogenase (quinone), mitochondrial (Plasmodium falciparum (isolate 3D7)), sequence (Q08210 whole entry, looked up): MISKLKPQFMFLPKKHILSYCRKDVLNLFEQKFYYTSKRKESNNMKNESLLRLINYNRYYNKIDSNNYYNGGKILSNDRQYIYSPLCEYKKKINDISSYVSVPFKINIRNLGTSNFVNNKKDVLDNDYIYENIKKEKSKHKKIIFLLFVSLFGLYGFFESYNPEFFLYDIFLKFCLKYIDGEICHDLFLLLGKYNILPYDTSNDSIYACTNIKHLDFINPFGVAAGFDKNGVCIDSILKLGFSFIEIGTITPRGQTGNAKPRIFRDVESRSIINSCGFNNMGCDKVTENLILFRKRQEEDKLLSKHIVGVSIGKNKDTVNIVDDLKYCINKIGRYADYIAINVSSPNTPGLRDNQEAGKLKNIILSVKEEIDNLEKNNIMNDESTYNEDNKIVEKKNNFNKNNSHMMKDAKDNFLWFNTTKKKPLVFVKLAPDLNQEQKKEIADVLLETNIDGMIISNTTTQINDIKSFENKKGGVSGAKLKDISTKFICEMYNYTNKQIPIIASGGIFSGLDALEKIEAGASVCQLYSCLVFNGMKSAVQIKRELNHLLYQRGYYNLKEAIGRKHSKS

| SMILES | z-score [1] | z-score [2] | z-score [3] | z-score [4] | z-score [5] | z-score [6] | z-score [7] | z-score [8] | z-score [9] | z-score [10] | z-score [11] | z-score [12] | z-score [13] | composite z-score [14] | z-score [15] | z-score [16] | z-score [17] | z-score [18] | z-score [19] | composite z-score [20] |
| --- | --- | --- | --- | --- | --- | --- | --- | --- | --- | --- | --- | --- | --- | --- | --- | --- | --- | --- | --- | --- |
| COc1ccc(C(=O)Nc2ccc(CN3C(=O)[C@@]4(O[C@@H](CC(=O)N(CCO)Cc5ccccc5)[C@H]([Si](C)(C)c5ccc(OC)cc5)[C@H]4C)c4ccccc43)cc2)cc1 | -0.86 | 1.4 | -1.04 | -0.507 | -1.47 | 0.656 | 0.816 (inactive) | -0.931 | -0.493 | -0.861 (inactive) | 1.4 | 0.164 (inactive) | -0.952 (inactive) | -1.53 (inactive) | 0.814 (inactive) | 0.961 (inactive) | 0.7 (inactive) | 0.439 (inactive) | -1.29 | 0.101 |
| CCN1C(=O)C2CC(=O)C3C(CN(S(=O)(=O)c4ccc(C)cc4)C3c3ccc(C)cc3)C2C1=O (stereo not given) | 0.159 | -0.902 | 0.118 | 1.03 | 0.0667 | -0.167 | -0.00388 (inactive) | -0.129 | -1.25 | -0.064 (inactive) | -0.733 | 0.728 (inactive) | -0.631 (inactive) | 0.551 (inactive) | -0.144 (inactive) | 0.5 (inactive) | -0.772 (inactive) | 0.346 (inactive) | -0.627 | -0.148 |
| CCCCN1CC=CC23O[C@@H]4/C=C\CCC(C)OC(=O)C4[C@H]2C(=O)N(CCO)[C@@H]3C1=O (stereo not given in full) | -0.266 | 0.555 | -0.406 | -0.0157 | -1.19 | 0.0609 | -0.0386 (inactive) | 0.881 | 0.213 | 0.265 (inactive) | 1 | 0.256 (inactive) | 0.498 (inactive) | -0.252 (inactive) | 0.0279 (inactive) | -0.348 (inactive) | 0.32 (inactive) | -0.178 (inactive) | 0.82 | 0.0026 |
| COCCOC(=O)N1C(=O)[C@@]2(c3cc(C#CCNC(N)=O)ccc31)[C@H](c1ccccc1OCCO)N1[C@H](c3ccccc3)[C@H](c3ccccc3)OC(=O)[C@H]1[C@@H]2C(=O)N1CCCCCCC1 | -0.396 | -0.0319 | 0.371 | -1.22 | 0.56 | -1.51 | -1.3 (inactive) | -0.441 | -0.911 | 0.519 (inactive) | 0.875 | 1 (inactive) | 0.723 (inactive) | -0.321 (inactive) | 2.91 (inactive) | 1.09 (inactive) | -0.256 (inactive) | -0.276 (inactive) | -0.55 | -0.0143 |
| CCCCC(=C=CC[C@@H](O)c1ccccc1OCCO)C[C@@H](O)c1ccccn1 | -0.158 | -0.48 | 0.242 | -0.35 | -0.84 | -0.16 | 0.341 (inactive) | 0.495 | -0.179 | 0.756 (inactive) | 0.687 | -1.72 (inactive) | 0.538 (inactive) | -7.64 (inactive) | 0.354 (inactive) | -0.506 (inactive) | 1.04 (inactive) | 0.52 (inactive) | 0.805 | -0.287 |
| COc1ccc(CCNC(=O)[C@@H]2c3ccccc3C(=O)N(C(C)C)[C@H]2c2ccc(CO)cc2)cc1 | 2.2 | 1.29 | 0.188 | -0.397 | 1.1 | 0.733 | -0.232 (inactive) | -0.482 | 0.978 | 1.12 (inactive) | 0.862 | -0.313 (inactive) | 1.35 (inactive) | 0.261 (inactive) | -0.935 (inactive) | 0.326 (inactive) | 0.364 (inactive) | 0.246 (inactive) | 1.53 | -0.178 |
| CO[C@H]1O[C@H](CO)[C@@H](OC(=O)Nc2cccc(F)c2)[C@H](OC(=O)Nc2ccc3c(c2)OCO3)[C@@H]1OC(=O)Nc1ccc2c(c1)OCO2 | -1.33 | 0.726 | -1.07 | -1.49 | -1.74 | -0.96 | -0.672 (inactive) | -0.571 | -0.964 | -1.47 (inactive) | -0.705 | 1.38 (inactive) | -1 (inactive) | 0.368 (inactive) | 0.661 (inactive) | 1.82 (inactive) | 1.04 (inactive) | 0.761 (inactive) | -0.931 | 0.0526 |
| C[N+](C)(C)CCCC[C@@H]1NC(=O)[C@H]2C[C@@H](C(=O)NCCCCCN)[C@@H](c3ccc(O)cc3)N2C1=O | 2.02 | 0.727 | -0.224 | -1.68 | -0.145 | 1.66 | -0.359 (inactive) | 0.144 | -0.292 | 0.78 (inactive) | 0.372 | -0.589 (inactive) | 0.715 (inactive) | -1.86 (inactive) | -1.14 (inactive) | -0.683 (inactive) | 0.553 (inactive) | 0.751 (inactive) | 1.24 | 0.0017 |
| CCOC(=O)C[C@H]1[C@H](OC(=O)c2ccc(-c3ccccc3)cc2)[C@@H](NC(=O)C2CCCCC2)c2cc(OCCCO)ccc2N1C(=O)Cc1ccc(OC)cc1 | -0.869 | 0.0396 | -0.216 | -0.581 | -0.938 | 0.801 | -0.199 (inactive) | 0.823 | 0.488 | -0.0129 (inactive) | -0.0995 | 0.857 (inactive) | -0.456 (inactive) | -0.175 (inactive) | 0.55 (inactive) | -0.442 (inactive) | 0.0009 (inactive) | 0.0016 (inactive) | -0.131 | -0.144 |
